Each structure is given as a SMILES string. “And” between values parts separate entries of the source, which are not always exact repeats. Equal entries are not always repeated. For some assays here: Measured potencies and affinities stand elsewhere. Where a structure was tested more than once in an assay, its records may differ in their call. The source made the active and inactive calls. Unless noted, how the calls were made is not given here.

Experiment [1] is described as follows: antimalarial activity against Dd2 strain (AID 2302;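 active means growth inhibition above 50% at the single 2 µM test dose, taken to imply half-maximal potency below 2 µM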;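 further: 0% = DMSO untreated growth and 100% = chloroquine plus artemisinin killed control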). To be noted: P. falciparum Dd2 in RBCs, LDH growth readout, 72 h; at 2 µM; stronger effect = higher value.
A short description of experiment [2]: human hepatoma cell viability loss – ATP luminescence, cytotoxicity control for P. falciparum antimalarial project, primary screen (AID 2303;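 active means inhibition above 50%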;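 further: 0% = DMSO wells and 100% = digitonin-killed cells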). To be noted: HepG2 viability, 24-48 h, at 10 µM, stronger effect = higher value.
Experiment [3] concerns the target L-lactate dehydrogenase (Plasmodium falciparum (isolate CDC / Honduras)) (UniProt Q27743). Nature of the experiment: PfLDH activity inhibition – cell lysate, 3D7 strain, counter-screen for P. falciparum growth inhibition project (AID 2304).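 Further: 0% = vehicle and 100% = reference inhibitor.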 To be noted: P. falciparum 3D7 crude extract, LDH APAD/NBT absorbance; at 2 µM; stronger effect = higher value. For orientation: The purpose of a counterscreen is to sort out artefacts and off-target activity.

Experiment [4] in a line: inhibition of 3D7 malaria parasite growth – strain 3D7 (AID 2306).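 Further: 0% = DMSO wells and 100% = chloroquine plus artemisinin control wells.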 To be noted: P. falciparum 3D7 erythrocytic growth, LDH absorbance, 72 h; at 2 µM; stronger effect = higher value.
For experiment [5], the target named is Calcium-dependent protein kinase 1 (Plasmodium falciparum (isolate 3D7)) (UniProt P62344). Nature of the experiment: PfCDPK1 kinase inhibitors, biochemical, TCAMS library (AID 1159585; cut-off not given, nearly all actives have IC50 up to about 0.98 µM;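 further: inhibitors leave more ATP so luminescence rises with inhibition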). To be noted: recombinant PfCDPK1, Kinase-Glo ATP depletion luminescence. In general terms: In Kinase-Glo more light means more ATP remaining.
In experiment [6] the target is Plasmodium falciparum protein kinase 6 (PK6, PF3D7_1337100) (UniProt Q8IDW1). Nature of the experiment: PfPK6 kinase inhibitors, biochemical, TCAMS library (AID 1159586). To be noted: recombinant PfPK6, Kinase-Glo ATP depletion luminescence.
The target in experiment [7] is Protein kinase 7 (PK7), Plasmodium falciparum 3D7 (PF3D7_0213400) (UniProt Q7YTF7). Nature of the experiment: inhibition of Plasmodium PK7 catalytic activity – biochemical, TCAMS antimalarial set, Kinase-Glo luminescence (AID 1159587). To be noted: recombinant PfPK7, Kinase-Glo ATP depletion luminescence.
The target of experiment [8] is Calcium-dependent protein kinase 4 (Plasmodium falciparum (isolate 3D7)) (UniProt Q8IBS5). Description: PfCDPK4 kinase inhibitors, biochemical, TCAMS library (AID 1159588; cut-off not given, nearly all actives have IC50 up to about 0.91 µM). To be noted: recombinant PfCDPK4, Kinase-Glo ATP depletion luminescence.
Calcium-dependent protein kinase 4 (Plasmodium falciparum (isolate 3D7)), sequence (Q8IBS5 whole entry, looked up): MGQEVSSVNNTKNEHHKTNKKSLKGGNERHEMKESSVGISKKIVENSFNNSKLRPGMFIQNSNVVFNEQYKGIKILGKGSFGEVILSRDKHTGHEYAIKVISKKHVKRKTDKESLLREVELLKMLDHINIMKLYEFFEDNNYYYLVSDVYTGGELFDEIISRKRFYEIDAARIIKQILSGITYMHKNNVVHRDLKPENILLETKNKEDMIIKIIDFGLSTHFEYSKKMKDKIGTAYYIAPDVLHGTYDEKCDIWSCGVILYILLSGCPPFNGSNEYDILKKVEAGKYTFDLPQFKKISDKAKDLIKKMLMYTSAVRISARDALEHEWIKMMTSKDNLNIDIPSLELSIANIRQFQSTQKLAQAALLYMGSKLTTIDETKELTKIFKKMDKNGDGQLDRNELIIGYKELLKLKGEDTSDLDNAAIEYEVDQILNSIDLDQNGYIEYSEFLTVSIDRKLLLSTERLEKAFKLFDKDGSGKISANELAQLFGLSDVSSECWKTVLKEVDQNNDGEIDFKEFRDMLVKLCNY

L-lactate dehydrogenase (Plasmodium falciparum (isolate CDC / Honduras)), sequence (Q27743 whole entry, looked up): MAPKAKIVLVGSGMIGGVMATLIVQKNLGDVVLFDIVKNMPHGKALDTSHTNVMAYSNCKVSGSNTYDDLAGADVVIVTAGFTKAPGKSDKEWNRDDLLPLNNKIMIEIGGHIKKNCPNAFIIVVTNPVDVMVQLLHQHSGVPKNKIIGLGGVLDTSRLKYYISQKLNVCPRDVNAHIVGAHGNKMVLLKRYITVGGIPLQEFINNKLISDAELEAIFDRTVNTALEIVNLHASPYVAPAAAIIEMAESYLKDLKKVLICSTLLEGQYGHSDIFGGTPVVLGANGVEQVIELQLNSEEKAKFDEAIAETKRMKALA
Protein kinase 7 (PK7), Plasmodium falciparum 3D7 (PF3D7_0213400), sequence (Q7YTF7 1-343): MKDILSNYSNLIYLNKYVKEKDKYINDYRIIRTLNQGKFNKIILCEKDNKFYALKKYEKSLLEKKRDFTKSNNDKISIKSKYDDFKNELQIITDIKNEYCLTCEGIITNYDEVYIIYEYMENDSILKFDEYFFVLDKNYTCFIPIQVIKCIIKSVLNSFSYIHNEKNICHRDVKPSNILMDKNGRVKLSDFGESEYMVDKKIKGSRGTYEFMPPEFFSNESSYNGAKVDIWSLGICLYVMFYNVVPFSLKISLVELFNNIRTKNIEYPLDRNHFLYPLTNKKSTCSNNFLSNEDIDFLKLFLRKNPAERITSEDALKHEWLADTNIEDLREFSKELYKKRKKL
Calcium-dependent protein kinase 1 (Plasmodium falciparum (isolate 3D7)), sequence (P62344 whole entry, looked up): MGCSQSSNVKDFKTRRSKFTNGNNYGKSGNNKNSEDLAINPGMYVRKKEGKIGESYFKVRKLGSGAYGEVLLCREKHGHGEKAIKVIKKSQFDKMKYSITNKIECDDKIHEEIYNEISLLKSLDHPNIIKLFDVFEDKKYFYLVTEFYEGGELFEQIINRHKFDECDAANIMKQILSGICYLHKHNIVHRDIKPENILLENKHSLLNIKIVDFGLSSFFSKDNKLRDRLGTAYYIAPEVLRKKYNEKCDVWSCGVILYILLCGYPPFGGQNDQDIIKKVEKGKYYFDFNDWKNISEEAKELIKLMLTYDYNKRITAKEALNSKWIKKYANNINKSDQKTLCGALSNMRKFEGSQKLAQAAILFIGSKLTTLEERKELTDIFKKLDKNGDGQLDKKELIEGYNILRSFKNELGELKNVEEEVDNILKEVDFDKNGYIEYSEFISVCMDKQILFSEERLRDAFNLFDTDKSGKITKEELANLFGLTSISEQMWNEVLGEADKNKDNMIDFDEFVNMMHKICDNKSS
Plasmodium falciparum protein kinase 6 (PK6, PF3D7_1337100), sequence (Q8IDW1 1-305): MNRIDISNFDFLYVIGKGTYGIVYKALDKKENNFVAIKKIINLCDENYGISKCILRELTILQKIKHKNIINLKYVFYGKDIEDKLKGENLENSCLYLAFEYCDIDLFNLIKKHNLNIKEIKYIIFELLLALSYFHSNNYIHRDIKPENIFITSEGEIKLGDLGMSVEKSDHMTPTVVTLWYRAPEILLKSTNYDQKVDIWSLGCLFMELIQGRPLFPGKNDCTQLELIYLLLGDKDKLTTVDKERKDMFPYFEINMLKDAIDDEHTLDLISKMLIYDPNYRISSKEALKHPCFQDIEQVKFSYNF

For `Cc1c(C)c2c(c(C)c1O)CC[C@](C)(C(=O)N1CCC(CN3CCC(c4c[nH]c5ccccc45)CC3)CC1)O2`, the figures for the growth inhibition in experiment [1] and in experiment [4] were 98% (active) and 101% (active), respectively. Further, the inhibition in experiment [2] was 29% (inactive); in experiment [3], 2% (inactive). The result in experiment [5], in experiment [6], in experiment [7] and in experiment [8] was inactive.
As for `O=C(/C=C/c1ccc(Cl)c(Cl)c1)N1CCC(CN2CCC(c3cn(CC(=O)N4CCCCC4)c4ccccc34)CC2)CC1`, the growth inhibition in experiment [1] is 65% (active); in experiment [4], 100% (active). In addition, the inhibition in experiment [2] is 52% (active); in experiment [3], -2% (inactive). Besides, the outcome in experiment [5], in experiment [6], in experiment [7] and in experiment [8] was inactive.
On to `CC(C)CNCc1cccc(-c2ccc(CN(C(=O)Nc3ccccc3)C3CCN(Cc4ccccc4)CC3)cc2)c1`, for which the growth inhibition is 61% (active) in experiment [1] and 101% (active) in experiment [4]. In addition, the inhibition is 41% (inactive) in experiment [2] and -2% (inactive) in experiment [3]. In addition, the outcome in experiment [5], in experiment [6], in experiment [7] and in experiment [8] was inactive.
For the compound `O=C(/C=C/c1ccc(Cl)cc1Cl)NC1CCC(CN2CCC(c3c[nH]c4ccccc34)CC2)CC1` (configuration not stated), the growth inhibition in experiment [1] was 79% (active); in experiment [4], 101% (active). Besides, the results for the inhibition in experiment [2] and in experiment [3] were 37% (inactive) and 7% (inactive), respectively. The outcome in experiment [5], in experiment [6], in experiment [7] and in experiment [8] was inactive.
As for `COc1cc(NCCCNC(=O)c2cn(Cc3ccccc3)c3ccccc23)nc2ccccc12`, the growth inhibition in experiment [1] was 66% (active); in experiment [4] it was 101% (active). Moreover, the values for the inhibition in experiment [2] and in experiment [3] were 13% (inactive) and 0% (inactive), respectively. The result in experiment [5], in experiment [6], in experiment [7] and in experiment [8] was inactive.
With `CC[C@H]1CN2CCc3cc(OC)c(OC)cc3[C@@H]2C[C@@H]1C[C@H]1NCCc2c1cc(OC)c(O)c2I`, the growth inhibition in experiment [1] and in experiment [4] was 101% (active) in each case. Moreover, the inhibition in experiment [2] was 54% (active); in experiment [3] it was -4% (inactive). Besides, the outcome in experiment [5], in experiment [6], in experiment [7] and in experiment [8] was inactive.
Turning to `COC(=O)c1ccc(CC(C)NCC(O)c2ccc3ccc4ccccc4c3c2)cc1` (configuration not stated), the growth inhibition is 97% (active) in experiment [1] and 100% (active) in experiment [4]. The inhibition was 21% (inactive) in experiment [2] and -2% (inactive) in experiment [3]. The outcome in experiment [5], in experiment [6], in experiment [7] and in experiment [8] was inactive.
As to `CSc1ccc(C[C@@H](C)NC[C@H](O)c2cccc(Cl)c2)cc1`, the results for the growth inhibition in experiment [1] and in experiment [4] were 96% (active) and 97% (active), respectively. Further, the inhibition in experiment [2] was 8% (inactive); in experiment [3], 2% (inactive). Further, the outcome in experiment [5], in experiment [6], in experiment [7] and in experiment [8] was inactive.
With `O=C(/C=C/c1ccc(C(F)(F)F)cc1)NC1CCC(CN2CCC(c3c[nH]c4ccccc34)CC2)CC1` (configuration not stated), the growth inhibition in experiment [1] was 97% (active) and 100% (active); in experiment [4], 98% (active) and 101% (active). In addition, the inhibition in experiment [2] was 42% (inactive) and 73% (active); in experiment [3] it was -2% (inactive) and -3% (inactive). For the same compound, the outcome in experiment [5], in experiment [6], in experiment [7] and in experiment [8] was inactive.
With `CC(Cc1ccc(Oc2ccccc2)cc1)NCC(O)c1cccc(C(F)(F)F)c1` (configuration not stated), the growth inhibition in experiment [1] was 99% (active); in experiment [4], 98% (active). Moreover, the inhibition in experiment [2] was 16% (inactive); in experiment [3], 4% (inactive). For the same compound, the outcome in experiment [5], in experiment [6], in experiment [7] and in experiment [8] was inactive.
As for `CCOC(=O)c1c(CN2CCN(C)CC2)n(Cc2ccccc2)c2cc(Br)c(O)cc12`, the growth inhibition is 46% (inactive) in experiment [1] and 100% (active) in experiment [4]. The inhibition was 11% (inactive) in experiment [2] and -5% (inactive) in experiment [3]. Further, the outcome in experiment [5], in experiment [6], in experiment [7] and in experiment [8] was inactive.
As for `CC[C@H]1CN2CC[C@@H]1C[C@H]2[C@H](O)c1cc(N2CCC(c3ccccc3)CC2)nc2ccc(OC)cc12`, the growth inhibition in experiment [1] was 98% (active); in experiment [4], 99% (active). Besides, the inhibition in experiment [2] is 45% (inactive); in experiment [3], -5% (inactive). In addition, the result in experiment [5], in experiment [6], in experiment [7] and in experiment [8] was inactive.
Take `COc1ccc(CC(C)NCC(O)c2cccc(C(F)(F)F)c2)cc1` (configuration not stated): the growth inhibition is 94% (active) in experiment [1] and 98% (active) in experiment [4]. The figures for the inhibition in experiment [2] and in experiment [3] were -7% (inactive) and 3% (inactive), respectively. In addition, the outcome in experiment [5], in experiment [6], in experiment [7] and in experiment [8] was inactive.
As for `CNCC(O)c1cc(Cl)c(Cl)cc1C` (configuration not stated), the results for the growth inhibition in experiment [1] and in experiment [4] were 88% (active) and 98% (active), respectively. In addition, the results for the inhibition in experiment [2] and in experiment [3] were 0% (inactive) and 2% (inactive), respectively. The outcome in experiment [5], in experiment [6], in experiment [7] and in experiment [8] was inactive.
For the compound `Cc1ccc(C)c(C=CC(=O)NC2CCC(CN3CCC(c4c[nH]c5ccccc45)CC3)CC2)c1` (configuration not stated), the growth inhibition in experiment [1] is 55% (active) and 80% (active); in experiment [4] it was 101% (active) and 102% (active). Besides, the inhibition is 38% (inactive) and 46% (inactive) in experiment [2]; 3% (inactive) and 5% (inactive) in experiment [3]. Further, the result in experiment [5], in experiment [6], in experiment [7] and in experiment [8] was inactive.
Consider `OC(CNC1CCCCCC1)c1ccc(Cl)c(Cl)c1` (configuration not stated), for which the growth inhibition in experiment [1] is 98% (active); in experiment [4], 99% (active). The inhibition in experiment [2] and in experiment [3] was -3% (inactive) each time. Moreover, the outcome in experiment [5], in experiment [6], in experiment [7] and in experiment [8] was inactive.
For `CCN(CC)CCN1C(=O)C(O)(c2ccccc2Cl)c2c1cc(C#N)cc2C(F)(F)F` (configuration not stated), the growth inhibition in experiment [1] was 19% (inactive); in experiment [4], 88% (active). In addition, the values for the inhibition in experiment [2] and in experiment [3] were 21% (inactive) and -1% (inactive), respectively. The outcome in experiment [5], in experiment [6], in experiment [7] and in experiment [8] was inactive.
In the case of `O=C(Nc1ccc(Cl)c(Cl)c1)N1CCC(CN2CCC(c3c[nH]c4ccccc34)CC2)CC1`, the growth inhibition is 69% (active) in experiment [1] and 100% (active) in experiment [4]. The inhibition in experiment [2] was 46% (inactive); in experiment [3] it was -2% (inactive). Besides, the outcome in experiment [5], in experiment [6], in experiment [7] and in experiment [8] was inactive.
`Cc1cc(O)cc2c(C3CCN(CC4CCN(C(=O)/C=C/c5ccc(Cl)c(Cl)c5)CC4)CC3)c[nH]c12`: the growth inhibition is 100% (active) in experiment [1] and 101% (active) in experiment [4]. In addition, the inhibition in experiment [2] is 33% (inactive); in experiment [3], 3% (inactive). For the same compound, the result in experiment [5], in experiment [6], in experiment [7] and in experiment [8] was inactive.

In general, inhibition refers to the change of the read-out against control, counted positive when it falls.

Values taken from PubChem BioAssay.
